Measurements published in PubChem BioAssay.
For some assays here: Results with a measured potency or affinity are listed apart. Activity calls are given as the source filed them. Unless noted, the rule behind the calls is not given here.

Tests used:
[1] = antimalarial activity against Dd2 strain (AID 2302;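 active = growth inhibition above 50% at the single 2 µM test dose, taken to imply half-maximal potency below 2 µM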;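 note: 0% = DMSO untreated growth and 100% = chloroquine plus artemisinin killed control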); settings: P. falciparum Dd2 in RBCs, LDH growth readout, 72 h; at 2 µM; active compounds read high
[2] = HepG2 cytotoxicity, primary screen, cytotoxicity control for P. falciparum antimalarial project, cell-based, ATP luminescence (AID 2303;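 active = inhibition above 50%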;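 note: 0% = DMSO wells and 100% = digitonin-killed cells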); settings: HepG2 viability, 24-48 h, at 10 µM, active compounds read high
[3] = molecular target: L-lactate dehydrogenase (Plasmodium falciparum (isolate CDC / Honduras)) (UniProt Q27743); test: PfLDH activity inhibition – cell lysate, 3D7 strain, counter-screen for P. falciparum growth inhibition project (AID 2304);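 note: 0% = vehicle and 100% = reference inhibitor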; settings: P. falciparum 3D7 crude extract, LDH APAD/NBT absorbance; at 2 µM; active compounds read high
Sequence of L-lactate dehydrogenase (Plasmodium falciparum (isolate CDC / Honduras)) (Q27743 whole entry, looked up): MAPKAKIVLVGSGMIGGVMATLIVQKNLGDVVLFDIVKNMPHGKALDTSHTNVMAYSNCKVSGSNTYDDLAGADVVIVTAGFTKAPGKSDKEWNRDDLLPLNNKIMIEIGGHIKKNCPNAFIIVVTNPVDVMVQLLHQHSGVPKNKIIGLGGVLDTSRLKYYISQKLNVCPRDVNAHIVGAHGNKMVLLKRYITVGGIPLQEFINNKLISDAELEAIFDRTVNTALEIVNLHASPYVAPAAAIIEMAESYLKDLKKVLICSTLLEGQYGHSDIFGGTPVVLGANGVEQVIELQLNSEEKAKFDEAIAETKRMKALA

[4] = inhibition of 3D7 malaria parasite growth – strain 3D7 (AID 2306);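 note: 0% = DMSO wells and 100% = chloroquine plus artemisinin control wells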; settings: P. falciparum 3D7 erythrocytic growth, LDH absorbance, 72 h; at 2 µM; active compounds read high
[5] = molecular target: Plasmodium falciparum protein kinase 6 (PK6, PF3D7_1337100) (UniProt Q8IDW1); test: PfPK6 kinase inhibitors, biochemical, TCAMS library (AID 1159586); settings: recombinant PfPK6, Kinase-Glo ATP depletion luminescence
Sequence of Plasmodium falciparum protein kinase 6 (PK6, PF3D7_1337100) (Q8IDW1 1-305): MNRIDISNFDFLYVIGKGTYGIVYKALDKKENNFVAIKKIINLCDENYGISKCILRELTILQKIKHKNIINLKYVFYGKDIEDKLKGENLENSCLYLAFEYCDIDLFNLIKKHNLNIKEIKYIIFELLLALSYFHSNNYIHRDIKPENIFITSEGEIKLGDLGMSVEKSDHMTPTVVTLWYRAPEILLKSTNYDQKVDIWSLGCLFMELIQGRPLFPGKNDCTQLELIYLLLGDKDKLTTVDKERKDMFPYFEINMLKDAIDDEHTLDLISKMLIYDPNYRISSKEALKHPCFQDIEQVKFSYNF

[6] = molecular target: Protein kinase 7 (PK7), Plasmodium falciparum 3D7 (PF3D7_0213400) (UniProt Q7YTF7); test: inhibition of Plasmodium PK7 catalytic activity – biochemical, TCAMS antimalarial set, Kinase-Glo luminescence (AID 1159587); settings: recombinant PfPK7, Kinase-Glo ATP depletion luminescence
Sequence of Protein kinase 7 (PK7), Plasmodium falciparum 3D7 (PF3D7_0213400) (Q7YTF7 1-343): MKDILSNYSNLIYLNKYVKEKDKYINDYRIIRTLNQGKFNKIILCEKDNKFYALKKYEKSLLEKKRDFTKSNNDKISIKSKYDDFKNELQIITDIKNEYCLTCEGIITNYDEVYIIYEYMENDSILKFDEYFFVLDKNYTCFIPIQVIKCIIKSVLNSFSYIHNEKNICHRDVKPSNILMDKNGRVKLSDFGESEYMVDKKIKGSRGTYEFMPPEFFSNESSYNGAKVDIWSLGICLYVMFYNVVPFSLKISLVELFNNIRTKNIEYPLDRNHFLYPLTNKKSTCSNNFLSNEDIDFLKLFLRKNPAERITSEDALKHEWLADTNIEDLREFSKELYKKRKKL

[7] = molecular target: Calcium-dependent protein kinase 4 (Plasmodium falciparum (isolate 3D7)) (UniProt Q8IBS5); test: PfCDPK4 kinase inhibitors, biochemical, TCAMS library (AID 1159588; cut-off not given, nearly all actives have IC50 up to about 0.91 µM); settings: recombinant PfCDPK4, Kinase-Glo ATP depletion luminescence
Sequence of Calcium-dependent protein kinase 4 (Plasmodium falciparum (isolate 3D7)) (Q8IBS5 whole entry, looked up): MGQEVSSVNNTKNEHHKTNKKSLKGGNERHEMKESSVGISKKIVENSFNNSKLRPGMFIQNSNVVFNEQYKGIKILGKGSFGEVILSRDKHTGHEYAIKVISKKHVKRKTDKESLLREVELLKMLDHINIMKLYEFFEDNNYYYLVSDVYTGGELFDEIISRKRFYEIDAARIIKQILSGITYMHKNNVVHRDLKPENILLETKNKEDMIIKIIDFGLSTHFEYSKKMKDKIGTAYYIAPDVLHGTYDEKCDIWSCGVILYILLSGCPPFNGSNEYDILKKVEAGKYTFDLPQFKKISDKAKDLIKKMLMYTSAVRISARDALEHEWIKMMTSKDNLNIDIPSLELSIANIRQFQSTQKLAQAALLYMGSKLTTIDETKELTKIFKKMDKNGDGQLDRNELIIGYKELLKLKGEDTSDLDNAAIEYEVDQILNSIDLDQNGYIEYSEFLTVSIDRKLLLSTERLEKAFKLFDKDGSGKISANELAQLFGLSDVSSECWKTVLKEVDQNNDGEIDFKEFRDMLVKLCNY

| SMILES | growth inhibition [1] | inhibition [2] | inhibition [3] | growth inhibition [4] | outcome [5] | outcome [6] | outcome [7] |
| --- | --- | --- | --- | --- | --- | --- | --- |
| Oc1cccc(Nc2ccnc3cc(-c4ccncc4)ccc23)c1 | 99% (active) | 8% (inactive) | 1% (inactive) | 101% (active) | inactive | inactive | inactive |
| O=c1[nH]ccc2nc(N[C@@H]3CCNC3)nc(Nc3cc(Cl)cc(Cl)c3)c12 | 99% (active) | 99% (active) | -2% (inactive) | 101% (active) | inactive | inactive | – |
| CN(C)CCNCc1cccc(-c2ccc3c(Nc4ccc(Oc5ccccn5)cc4)ccnc3c2)c1 | 100% (active) | 27% (inactive) | 2% (inactive) | 99% (active) | inactive | inactive | inactive |
| COc1ccc(-c2cnc3ccc(NC4CCC(O)CC4)nn23)cn1 (stereo not given) | 73% (active) | 54% (active) | 4% (inactive) | 98% (active) | inactive | inactive | inactive |
| O=C(NCC(c1ccc(C(F)(F)F)cc1)N1CCCC1)c1cc(-c2ccncc2)c(-c2cccc(O)c2)o1 (stereo not given) | 53% (active) | 9% (inactive) | 0% (inactive) | 95% (active) | inactive | inactive | – |
| NCCCOc1cnc(-c2ccccc2)c2nc(-c3nonc3N)n(CCc3ccccc3)c12 | 86% (active) | 56% (active) | -4% (inactive) | 93% (active) | inactive | inactive | inactive |
| CN1CCN(CCCNCc2cccc(Nc3nccc(Nc4ccc(Oc5ccccc5)cc4)n3)c2)CC1 | 80% (active) | 97% (active) | -2% (inactive) | 100% (active) | inactive | inactive | inactive |
| Nc1ncc(-c2cn[nH]c2)cc1-c1nc2ccc(Cl)cc2[nH]1 | 100% (active) | 46% (inactive) | -5% (inactive) | 101% (active) | inactive | inactive | inactive |
| NS(=O)(=O)CCc1cccc(Nc2nccc(-c3c(-c4cccc(NC(=O)c5c(F)cccc5F)c4)nn4ccccc34)n2)c1 | 97% (active) | 84% (active) | 3% (inactive) | 98% (active) | inactive | inactive | – |
| CC(=O)Nc1cccc(Nc2nccc(Nc3ccc(Oc4ccccc4)cc3)n2)c1 | 99% (active) | 15% (inactive) | -6% (inactive) | 101% (active) | inactive | inactive | inactive |
| CC(C)(CN)c1nc(-c2ccc(Cl)c(O)c2)c(-c2ccnc(N)n2)[nH]1 | 95% (active) | 34% (inactive) | -5% (inactive) | 95% (active) | inactive | inactive | inactive |
| CCn1c(-c2nonc2N)nc2c(-c3cccc(Cl)c3)ncc(OCCCNCCc3cnc[nH]3)c21 | 98% (active) | 16% (inactive) | -3% (inactive) | 101% (active) | inactive | inactive | – |
| CCn1c(-c2nonc2N)nc2c(-c3cccc(NC(=O)Nc4ccccc4Cl)c3)ncc(OCCCN)c21 | 74% (active) | 2% (inactive) | -4% (inactive) | 99% (active) | inactive | inactive | – |
| NCC(NC(=O)c1ccc(-c2c[nH]c3ncccc23)s1)c1ccccc1 (stereo not given) | 87% (active) | 52% (active) | 0% (inactive) | 95% (active) | inactive | inactive | – |
| CCn1c(-c2nonc2N)nc2c(-c3cccc(NC(=O)Nc4ccc(C#N)cc4)c3)ncc(OCCCN)c21 | 80% (active) | 1% (inactive) | 0% (inactive) | 85% (active) | inactive | inactive | – |
| O=C(Nc1cccc(-c2nn3ncccc3c2-c2ccnc(Nc3cccc(-c4cnco4)c3)n2)c1)c1c(F)cccc1F | 98% (active) | 96% (active) | 2% (inactive) | 97% (active) | inactive | inactive | – |
| CCn1c(-c2nonc2N)nc2c(-c3ccccc3)ncc(OCCCNCCCN3CCOCC3)c21 | 91% (active) | 28% (inactive) | -7% (inactive) | 100% (active) | inactive | inactive | – |
| CC(c1cccc(Nc2nccc(-c3c(-c4cccc(NC(=O)c5c(F)cccc5F)c4)nn4ccccc34)n2)c1)S(C)(=O)=O (stereo not given) | 99% (active) | 76% (active) | -6% (inactive) | 98% (active) | inactive | inactive | – |
| Cc1ccc(Nc2ccnc(Nc3ccc4c(c3)CS(=O)(=O)C4)n2)cc1O | 76% (active) | 82% (active) | 5% (inactive) | 102% (active) | – | inactive | inactive |
| NS(=O)(=O)c1cccc(Nc2nccc(-c3c(-c4cccc(NC(=O)c5c(F)cccc5F)c4)nn4ccccc34)n2)c1 | 97% (active) | 81% (active) | 2% (inactive) | 98% (active) | inactive | inactive | – |
| O=C(Nc1cccc(-c2nn3ccccc3c2-c2ccnc(Nc3ccc(C(=O)N4CCOCC4)cc3)n2)c1)c1c(F)cccc1F | 97% (active) | 72% (active) | 4% (inactive) | 99% (active) | inactive | inactive | – |
| CCn1c(-c2nonc2N)nc2c(-c3cccc(Cl)c3)ncc(OCCCNCc3cnc(C)nc3N)c21 | 48% (inactive) | 21% (inactive) | 3% (inactive) | 93% (active) | inactive | inactive | – |
